# Measured values reported in PubChem BioAssay (EPA / NIEHS).
# Calls of active or inactive are those of the source. How the source made its calls: active means hit-call score of the fitted dose curve at least 0.9, where 1 is the maximum; inactive means score below 0.9.
# What was measured:
# [1] = target: Paired box protein Pax-6 (Homo sapiens) (UniProt P26367); assay: ATG_Pax6_CIS: Attagene CIS-FACTORIAL HepG2 Assay for human Paired Box 6 (PAX6) (AID 2282956); conditions: HepG2 CIS-FACTORIAL PAX6 reporter transcription, RNA readout; actives raise or lower the signal
# Paired box protein Pax-6 (Homo sapiens), sequence (P26367 whole entry, looked up): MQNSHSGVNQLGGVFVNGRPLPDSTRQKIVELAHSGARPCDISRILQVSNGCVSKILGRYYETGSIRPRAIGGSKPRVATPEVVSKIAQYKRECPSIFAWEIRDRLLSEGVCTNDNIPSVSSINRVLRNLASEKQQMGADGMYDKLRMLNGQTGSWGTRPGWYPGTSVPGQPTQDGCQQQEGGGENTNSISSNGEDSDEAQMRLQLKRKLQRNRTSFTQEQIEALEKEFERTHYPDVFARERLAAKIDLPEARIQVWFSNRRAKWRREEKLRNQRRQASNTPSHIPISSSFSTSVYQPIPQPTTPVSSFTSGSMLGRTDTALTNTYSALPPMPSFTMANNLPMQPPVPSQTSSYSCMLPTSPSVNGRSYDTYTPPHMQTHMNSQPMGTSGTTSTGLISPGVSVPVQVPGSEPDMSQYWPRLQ
# How it was run: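 Multiplexed cis-reporter HepG2 system; 24 h treatment; reporter mRNA read by RT-PCR/CE fluorescence; bidirectional fit vs DMSO.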
# [2] = ATG_PXRE_CIS: Attagene CIS-FACTORIAL HepG2 Assay for human Pregnane X Receptor Element (PXRE) (AID 2282957); conditions: HepG2 Attagene CIS-FACTORIAL PXRE reporter, mRNA; actives raise or lower the signal
# How it was run: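 Multiplexed cis-reporter assay in transiently transfected human HepG2 cells; 24 h chemical exposure. Reporter transcripts quantified by RT-PCR with fluorescent labeling and capillary electrophoresis.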
# [3] = ATG_PPRE_CIS: Attagene CIS-FACTORIAL HepG2 Assay for human Peroxisome Proliferator-activated Response Element (PPRE) (AID 2282958); conditions: HepG2 PPRE cis-element reporter, Attagene transcription factor profiling; actives raise or lower the signal
# How it was run: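 In this cell-based multiplex, a PPRE cis element drives a reporter sequence in transiently transfected HepG2 cells. Following 24 h treatment, labeled cDNA amplicons are sized and quantified by capillary electrophoresis, with DMSO defining baseline.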
# [4] = ATG_RORE_CIS: Attagene CIS-FACTORIAL HepG2 Assay for human RAR-related Orphan Receptor Element (RORE) (AID 2282959); conditions: HepG2 Attagene cis-factorial RORE reporter, mRNA; actives raise or lower the signal
# How it was run: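 Endogenous factor activity at a cis response element is read as reporter transcript levels in HepG2 cells, 24 h post-dose. Transcripts are quantified by RT-PCR with capillary electrophoresis, and data fitted in both directions against DMSO.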
# [5] = ATG_Sox_CIS: Attagene CIS-FACTORIAL HepG2 Assay for human SRY-box transcription factor (SOX) (AID 2282960); conditions: HepG2 Attagene cis-factorial SOX reporter, mRNA; actives raise or lower the signal
# How it was run: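 Measures mRNA induction of a SOX1-associated reporter in HepG2 after 24 h dosing. Fluorescently labelled RT-PCR fragments are separated by capillary electrophoresis, and gain or loss relative to DMSO control is fitted.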
# [6] = target: Transcription factor Sp1 (Homo sapiens) (UniProt P08047); assay: ATG_Sp1_CIS: Attagene CIS-FACTORIAL HepG2 Assay for human Specificity Protein 1 (Sp1) (AID 2282961); conditions: HepG2 Sp1 cis-reporter transcription, actives raise or lower the signal
# Transcription factor Sp1 (Homo sapiens), sequence (P08047 whole entry, looked up): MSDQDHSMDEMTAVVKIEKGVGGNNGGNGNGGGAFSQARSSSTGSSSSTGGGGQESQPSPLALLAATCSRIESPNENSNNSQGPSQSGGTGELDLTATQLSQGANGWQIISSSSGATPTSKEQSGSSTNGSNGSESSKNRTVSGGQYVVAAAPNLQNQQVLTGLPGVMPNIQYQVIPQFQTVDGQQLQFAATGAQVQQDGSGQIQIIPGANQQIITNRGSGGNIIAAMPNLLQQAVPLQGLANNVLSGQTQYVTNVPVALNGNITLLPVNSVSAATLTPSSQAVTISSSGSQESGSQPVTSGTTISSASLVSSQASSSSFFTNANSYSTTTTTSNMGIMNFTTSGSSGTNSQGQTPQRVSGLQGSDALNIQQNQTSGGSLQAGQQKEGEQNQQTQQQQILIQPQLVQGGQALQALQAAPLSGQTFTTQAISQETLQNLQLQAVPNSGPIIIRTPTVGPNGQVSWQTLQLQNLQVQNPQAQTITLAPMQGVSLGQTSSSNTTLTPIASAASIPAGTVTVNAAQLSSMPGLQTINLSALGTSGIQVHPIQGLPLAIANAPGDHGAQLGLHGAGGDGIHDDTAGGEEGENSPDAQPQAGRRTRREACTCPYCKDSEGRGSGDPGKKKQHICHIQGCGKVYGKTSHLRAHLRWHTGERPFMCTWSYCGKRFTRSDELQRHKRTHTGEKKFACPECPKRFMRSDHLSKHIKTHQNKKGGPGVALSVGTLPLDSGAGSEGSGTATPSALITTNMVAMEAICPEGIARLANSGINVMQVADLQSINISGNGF
# How it was run: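 Cells: HepG2, transiently transfected with cis-regulated multiplexed reporters. Exposure: 24 h. Detection: reporter transcripts amplified, fluorescently labeled, restriction-digested and sized by capillary electrophoresis. Analysis: bidirectional fit relative to DMSO.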
# [7] = ATG_SREBP_CIS: Attagene CIS-FACTORIAL HepG2 Assay for human Sterol Regulatory Element Binding (SREBP) (AID 2282962); conditions: HepG2 Attagene cis-factorial SREBP reporter, mRNA; actives raise or lower the signal
# How it was run: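 mRNA induction of transfected cis-promoter reporters in HepG2 cells, 24 h post-dose. Detection: RT-PCR with 6-FAM-labelled products, HpaI digest, capillary electrophoresis. DMSO served as negative control and baseline.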
# [8] = target: Signal transducer and activator of transcription 3 (Homo sapiens) (UniProt P40763); assay: ATG_STAT3_CIS: Attagene CIS-FACTORIAL HepG2 Assay for human Signal Transducer and Activator of Transcription 3 (STAT3) (AID 2282963); conditions: HepG2, Attagene cis-factorial STAT3 reporter transcription; actives raise or lower the signal
# Signal transducer and activator of transcription 3 (Homo sapiens), sequence (P40763 whole entry, looked up): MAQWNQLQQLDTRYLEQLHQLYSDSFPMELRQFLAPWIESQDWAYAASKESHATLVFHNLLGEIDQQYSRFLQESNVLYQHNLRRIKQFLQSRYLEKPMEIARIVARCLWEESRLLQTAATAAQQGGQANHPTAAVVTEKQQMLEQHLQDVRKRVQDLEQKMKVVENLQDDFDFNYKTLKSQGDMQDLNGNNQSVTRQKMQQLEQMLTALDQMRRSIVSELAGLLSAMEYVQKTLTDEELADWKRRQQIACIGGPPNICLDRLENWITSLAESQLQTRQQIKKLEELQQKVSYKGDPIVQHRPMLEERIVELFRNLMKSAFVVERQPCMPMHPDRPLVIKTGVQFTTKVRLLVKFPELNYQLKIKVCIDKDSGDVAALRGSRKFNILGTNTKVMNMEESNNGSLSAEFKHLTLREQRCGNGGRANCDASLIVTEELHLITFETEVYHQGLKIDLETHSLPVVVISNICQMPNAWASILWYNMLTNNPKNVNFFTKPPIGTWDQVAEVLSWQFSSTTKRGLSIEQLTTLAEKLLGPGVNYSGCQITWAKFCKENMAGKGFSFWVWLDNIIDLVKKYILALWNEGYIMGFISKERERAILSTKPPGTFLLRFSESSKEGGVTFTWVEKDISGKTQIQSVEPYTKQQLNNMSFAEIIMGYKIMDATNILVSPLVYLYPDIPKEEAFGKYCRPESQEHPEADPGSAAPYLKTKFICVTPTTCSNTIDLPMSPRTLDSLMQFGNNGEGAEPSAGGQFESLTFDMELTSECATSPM
# How it was run: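 Transcript-level reporter assay. HepG2 transient MRTU transfection, 24 h exposure, fluorescence detection after RT-PCR and CE; DMSO baseline.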
# [9] = ATG_TA_CIS: Attagene CIS-FACTORIAL HepG2 Assay for human TA Basal Promoter (AID 2282964); conditions: HepG2 Attagene CIS-factorial TA basal promoter reporter; actives raise or lower the signal
# How it was run: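 Transient MRTU transfection of HepG2 preceded 24 h compound exposure. Reporter mRNA levels were then read by RT-PCR with capillary electrophoresis, and this background-control endpoint was fitted bidirectionally to DMSO.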
# [10] = ATG_TCF_b_cat_CIS: Attagene CIS-FACTORIAL HepG2 Assay for human T-Cell-Factor with beta-catenin (TCF/b-cat) (AID 2282965); conditions: HepG2 TCF/beta-catenin cis-reporter transcription, actives raise or lower the signal
# How it was run: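 Using capillary electrophoresis as the read-out, labelled reporter cDNA fragments from transiently transfected HepG2 were sized and quantified. Exposure lasted 24 hours; activity in either direction was referenced to DMSO.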
compound,measurement,setting,value
O=C(O)c1ccc(O)cc1,outcome,[1],inactive
same,outcome,[2],inactive
same,outcome,[3],inactive
same,outcome,[4],inactive
same,outcome,[5],inactive
same,outcome,[6],inactive
same,outcome,[7],inactive
same,outcome,[8],inactive
same,outcome,[9],inactive
same,outcome,[10],inactive
CCCCN(CCCC)C(=O)N(CCCC)CCCC,AC50,[1],37.2 µM (active)
same,AC50,[2],0.753 µM (active)
same,AC50,[3],61 µM (active)
same,outcome,[4],inactive
same,AC50,[5],52.2 µM (active)
same,AC50,[6],46.8 µM (active)
same,AC50,[7],54.6 µM (active)
same,outcome,[8],inactive
same,AC50,[9],25.5 µM (active)
same,AC50,[10],60.6 µM (active)
COC(C)(C)CCO,outcome,[1],inactive
same,outcome,[2],inactive
same,outcome,[3],inactive
same,outcome,[4],inactive
same,outcome,[5],inactive
same,outcome,[6],inactive
same,outcome,[7],inactive
same,outcome,[8],inactive
same,outcome,[9],inactive
same,outcome,[10],inactive
CCOC(=O)C1OC1c1ccccc1 (configuration not stated),outcome,[1],inactive
same,outcome,[2],inactive
same,AC50,[3],21.6 µM (active)
same,outcome,[4],inactive
same,outcome,[5],inactive
same,outcome,[6],inactive
same,outcome,[7],inactive
same,outcome,[8],inactive
same,outcome,[9],inactive
same,AC50,[10],48 µM (active)
COC(C)(C)CCCC(C)CC=O (configuration not stated),outcome,[1],inactive
same,outcome,[2],inactive
same,outcome,[3],inactive
same,outcome,[4],inactive
same,outcome,[5],inactive
same,outcome,[6],inactive
same,outcome,[7],inactive
same,outcome,[8],inactive
same,outcome,[9],inactive
CCc1ncc(C)[nH]1,outcome,[1],inactive
same,outcome,[2],inactive
same,outcome,[3],inactive
same,outcome,[4],inactive
same,outcome,[5],inactive
same,outcome,[6],inactive
same,outcome,[7],inactive
same,outcome,[8],inactive
same,outcome,[9],inactive
same,outcome,[10],inactive
CCOc1ccccc1O,outcome,[1],inactive
same,outcome,[2],inactive
same,outcome,[3],inactive
same,outcome,[4],inactive
same,outcome,[5],inactive
same,outcome,[6],inactive
same,outcome,[7],inactive
same,outcome,[8],inactive
same,outcome,[9],inactive
same,outcome,[10],inactive
OCCc1ccccc1,outcome,[1],inactive
same,outcome,[2],inactive
same,outcome,[3],inactive
same,outcome,[4],inactive
same,outcome,[5],inactive
same,outcome,[6],inactive
same,outcome,[7],inactive
same,outcome,[8],inactive
same,outcome,[9],inactive
[Cl][Au]([Cl])[Cl],outcome,[1],inactive
same,outcome,[2],inactive
same,outcome,[3],inactive
same,outcome,[4],inactive
same,outcome,[5],inactive
same,outcome,[6],inactive
same,outcome,[7],inactive
same,outcome,[8],inactive
same,outcome,[9],inactive
same,outcome,[10],inactive
Clc1ccc(C(c2ccccc2Cl)C(Cl)Cl)cc1 (configuration not stated),outcome,[1],inactive
same,AC50,[2],1.5 µM (active)
same,AC50,[3],31.9 µM (active)
same,AC50,[4],27.3 µM (active)
same,AC50,[5],182 µM (active)
same,AC50,[6],52.7 µM (active)
same,outcome,[7],inactive
same,AC50,[8],161 µM (active)
same,outcome,[9],inactive
same,AC50,[10],59.9 µM (active)
CCOC(=O)CC(C)O (configuration not stated),outcome,[1],inactive
same,outcome,[2],inactive
same,outcome,[3],inactive
same,outcome,[4],inactive
same,outcome,[5],inactive
same,outcome,[6],inactive
same,outcome,[7],inactive
same,outcome,[8],inactive
same,outcome,[9],inactive
CC1C2CC(CC2C2CCCC(O)C2)C1(C)C (configuration not stated),outcome,[1],inactive
same,AC50,[2],3.04 µM (active)
same,outcome,[3],inactive
same,outcome,[4],inactive
same,outcome,[5],inactive
same,outcome,[6],inactive
same,outcome,[7],inactive
same,outcome,[8],inactive
same,outcome,[9],inactive
same,outcome,[10],inactive
CC(=O)C1(C)CC2=C(CCCC2(C)C)CC1C (configuration not stated),outcome,[1],inactive
same,AC50,[2],25.6 µM (active)
same,AC50,[3],100 µM (active)
same,AC50,[4],74.4 µM (active)
same,outcome,[5],inactive
same,AC50,[6],162 µM (active)
same,AC50,[7],85.8 µM (active)
same,outcome,[8],inactive
same,outcome,[9],inactive
same,AC50,[10],73.3 µM (active)
CC(O)C1CCCCC1 (configuration not stated),outcome,[1],inactive
same,outcome,[2],inactive
same,outcome,[3],inactive
same,outcome,[4],inactive
same,outcome,[5],inactive
same,outcome,[6],inactive
same,outcome,[7],inactive
same,outcome,[8],inactive
same,outcome,[9],inactive
same,outcome,[10],inactive
C=C(C)C(=O)OCCOC1CC2CC1C1C=CCC21 (configuration not stated),outcome,[1],inactive
same,outcome,[2],inactive
same,outcome,[3],inactive
same,outcome,[4],inactive
same,outcome,[5],inactive
same,outcome,[6],inactive
same,outcome,[7],inactive
same,outcome,[8],inactive
same,outcome,[9],inactive
same,outcome,[10],inactive
COc1cc(C(C)C)ccc1C,outcome,[1],inactive
same,outcome,[2],inactive
same,outcome,[3],inactive
same,outcome,[4],inactive
same,outcome,[5],inactive
same,outcome,[6],inactive
same,outcome,[7],inactive
same,outcome,[8],inactive
same,outcome,[9],inactive
same,outcome,[10],inactive
COC(CC(C)CCCC(C)(C)O)OC (configuration not stated),outcome,[1],inactive
same,outcome,[2],inactive
same,outcome,[3],inactive
same,outcome,[4],inactive
same,outcome,[5],inactive
same,outcome,[6],inactive
same,outcome,[7],inactive
same,outcome,[8],inactive
same,outcome,[9],inactive
same,outcome,[10],inactive
C=C(C#N)C(=O)OCC,outcome,[1],inactive
same,outcome,[2],inactive
same,outcome,[3],inactive
same,outcome,[4],inactive
same,outcome,[5],inactive
same,outcome,[6],inactive
same,outcome,[7],inactive
same,outcome,[8],inactive
same,outcome,[9],inactive
same,AC50,[10],100 µM (active)
O=C(Nc1ccc([N+](=O)[O-])cc1)Nc1ccc([N+](=O)[O-])cc1 (tested in a mixture with another compound),outcome,[1],inactive
same,outcome,[2],inactive
same,outcome,[3],inactive
same,outcome,[4],inactive
same,outcome,[5],inactive
same,outcome,[6],inactive
same,outcome,[7],inactive
same,outcome,[8],inactive
same,outcome,[9],inactive
same,outcome,[10],inactive
CCCCC(CC)(CO)CO,outcome,[1],inactive
same,outcome,[2],inactive
same,outcome,[3],inactive
same,outcome,[4],inactive
same,outcome,[5],inactive
same,outcome,[6],inactive
same,outcome,[7],inactive
same,outcome,[8],inactive
same,outcome,[9],inactive
same,outcome,[10],inactive
CCc1ccc(O)cc1,outcome,[1],inactive
same,AC50,[2],32.3 µM (active)
same,outcome,[3],inactive
same,outcome,[4],inactive
same,outcome,[5],inactive
same,outcome,[6],inactive
same,outcome,[7],inactive
same,outcome,[8],inactive
same,outcome,[9],inactive
same,outcome,[10],inactive
O=C1OC(=O)c2c(Cl)c(Cl)c(Cl)c(Cl)c21,outcome,[1],inactive
same,outcome,[2],inactive
same,AC50,[3],177 µM (active)
same,outcome,[4],inactive
same,outcome,[5],inactive
same,outcome,[6],inactive
same,outcome,[7],inactive
same,outcome,[8],inactive
same,outcome,[9],inactive
same,outcome,[10],inactive
OCc1cccc(Oc2ccccc2)c1,outcome,[1],inactive
same,AC50,[2],27.4 µM (active)
same,outcome,[3],inactive
same,outcome,[4],inactive
same,outcome,[5],inactive
same,outcome,[6],inactive
same,outcome,[7],inactive
same,outcome,[8],inactive
same,outcome,[9],inactive
same,outcome,[10],inactive
NC(=S)NNC(N)=S,outcome,[1],inactive
same,outcome,[2],inactive
same,outcome,[3],inactive
same,outcome,[4],inactive
same,outcome,[5],inactive
same,outcome,[6],inactive
same,outcome,[7],inactive
same,outcome,[8],inactive
same,outcome,[9],inactive
same,outcome,[10],inactive
CCc1ccc(O)c(OC)c1,outcome,[1],inactive
same,outcome,[2],inactive
same,outcome,[3],inactive
same,outcome,[4],inactive
same,outcome,[5],inactive
same,outcome,[6],inactive
same,outcome,[7],inactive
same,outcome,[8],inactive
same,outcome,[9],inactive
same,outcome,[10],inactive
